Results from PubChem BioAssay AID720504 (National Center for Advancing Translational Sciences (NCATS), 2013).
The whole screen tested about 360,000 compounds, of which about 10,000 (2.8%) were called active. Not shown: some 4% with an inconclusive outcome. Calls come from the whole dose curve; as a rule, active = well fitted inhibition curve with a large enough effect; inconclusive = small, poorly fitted or top-dose-only effect; inactive = flat fitted curve, though single readings scatter. Only a selection was taken, and actives are over-represented in it overall.

target: Serine/threonine-protein kinase PLK1 (Homo sapiens) (UniProt P53350); experiment: qHTS for Inhibitors of PLK1-PDB (polo-like kinase 1 - polo-box domain): Primary Screen; settings: Plk1 PBD binding of FITC phosphopeptide, fluorescence polarization; note: nearly all actives have a fitted effect of over 65% in size; for Max response, negative = inhibition: series mostly up to about 57 µM
% is set by controls: 0 for no effect and ±100 for the full control effect; potency is the fitted concentration of half-maximal effect.

Chain of Serine/threonine-protein kinase PLK1 (Homo sapiens) (P53350 whole entry, looked up, the tested form may be a part): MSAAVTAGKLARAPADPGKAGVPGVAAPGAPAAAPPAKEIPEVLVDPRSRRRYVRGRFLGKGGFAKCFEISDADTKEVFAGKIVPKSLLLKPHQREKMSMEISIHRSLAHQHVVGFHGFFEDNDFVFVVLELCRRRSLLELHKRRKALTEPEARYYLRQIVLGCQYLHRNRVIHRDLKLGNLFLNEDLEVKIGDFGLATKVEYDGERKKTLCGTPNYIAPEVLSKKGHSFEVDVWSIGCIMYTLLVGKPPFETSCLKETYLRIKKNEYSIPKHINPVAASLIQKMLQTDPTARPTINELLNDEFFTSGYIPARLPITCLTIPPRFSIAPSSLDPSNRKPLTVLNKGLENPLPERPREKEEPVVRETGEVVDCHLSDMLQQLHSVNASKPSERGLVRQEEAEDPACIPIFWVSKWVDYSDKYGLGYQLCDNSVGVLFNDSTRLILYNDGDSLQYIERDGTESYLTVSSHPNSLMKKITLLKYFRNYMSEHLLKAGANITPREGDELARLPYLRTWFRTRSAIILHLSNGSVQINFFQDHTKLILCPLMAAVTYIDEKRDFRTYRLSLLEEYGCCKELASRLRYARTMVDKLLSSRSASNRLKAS

Max response, negative = inhibition, inactive:
C[C@H]1CN([C@@H](C)CO)S(=O)(=O)c2ccc(-c3cccc(F)c3)cc2O[C@@H]1CN(C)C 2.78%
CCc1ccc(N(CC(=O)NCc2cccnc2)S(=O)(=O)c2ccccc2)cc1 -2.42%
COc1ccc(-c2cc(C(=O)NC(C(=O)O)C(C)C)c(C)o2)cc1OC (stereo unspecified) -8.55%
O=C(CC(CC(=O)c1ccccc1)c1ccco1)c1ccccc1 13.6%
CCOP(=O)(OCC)C(Cc1ccccc1)N=C(c1ccccc1)c1ccccc1 (stereo unspecified) -2.76%
O=C(Nc1ccc(F)cc1)Nc1nnc([C@H]2C[C@H](O)[C@@H](CO)O2)s1 3.58%
Cc1cccc(C)c1NC(=O)C(c1cccc(F)c1)N1CCN(C)CC1 (stereo unspecified) -7.61%
Cc1ccc(S(=O)(=O)N2[C@@H](c3ccccc3F)C(C(=O)O)=CC[C@H]2c2ccc(Cl)cc2)cc1 -15.9%
O=c1[nH]c2ccccc2s1 -9.39%
Cc1cccc(C(=O)OCC(=O)Nc2sccc2C(N)=O)c1C 4.89%
CN(C)C1CN(Cc2cn(Cc3ccccc3)nn2)S(=O)(=O)C1 (stereo unspecified) -9.56%
CCCNC(=O)c1cc(C2CCCCN2S(=O)(=O)c2ccc(C#N)cc2)on1 (stereo unspecified) 6.75%
CCOC(=O)C1=CC[C@@H](c2ccncc2)N(S(=O)(=O)c2ccc(C)cc2)C1 -3.59%
CCOc1ccc(NC(=O)c2cc(C)nc3ccccc23)cc1 -0.67%
COc1cccc(CNc2nc(NCc3cccs3)nc3ccsc23)c1 -6.78%
COc1ccc(-c2ccc(CN3C(CC(C)C)C(=O)N(Cc4cn(CC5CCCCC5)nn4)CCS3(=O)=O)cc2)cc1 (stereo unspecified) -10.4%
CCOC(=O)Cc1csc(NC(=O)CSc2ccc(Br)cc2)n1 -1.13%
Cc1cc(Nc2ccc(C)c(C)c2)n2ncnc2n1 -12.1%
CC(C)Nc1ncnc2c1ncn2[C@H]1CN(Cc2ccncc2)C[C@@H](CO)O1 0.157%
Cc1cccc(C)c1NC(=O)C(c1cccc2ccccc12)n1c(=O)c(-c2ccco2)nc2ccccc21 (stereo unspecified) -15.3%
CN1C[C@@H](CO)O[C@@H](n2cnc3c(N4CCN(CCO)CC4)ncnc32)C1 2.3%
CCn1c(SCC(=O)NC2=NCCS2)nnc1C(C)NC(=O)c1ccccc1F (stereo unspecified) -16.2%
COc1cccc(C(O)c2nc(-c3ccc(C)c(C)c3)cs2)c1 (stereo unspecified) -8.07%
CC(C)OC(=O)c1cc(NC(=O)C2C3CCC(O3)C2C(=O)O)cc(C(=O)OC(C)C)c1 (stereo unspecified) -3.95%
O=C(CNc1ccc(F)cc1F)NC(=O)NCc1ccco1 -20.1%
CCN(C(=O)CSc1cccc[n+]1[O-])c1ccccc1 4.89%
COc1ccc(S(=O)(=O)N[C@@H]2C=C[C@@H](CC(=O)N3CCc4ccccc4C3)O[C@@H]2CO)cc1 -0.456%
COc1cc(OC)cc(C2=Cc3ccccc3C(CC(=O)c3ccco3)N2c2ccc(-c3cnc(OC)nc3)cc2)c1 (stereo unspecified) -0.0299%
COc1ccc(CCNC(=O)CN(c2ccccc2)S(=O)(=O)c2ccccc2)cc1 -1.56%
CCOc1ncccc1C(=O)Nc1ccc(S(=O)(=O)Nc2nc(C)cc(C)n2)cc1 0.589%
COCCNc1nc(Nc2ccccc2Cl)c2sc(-c3ccccc3)cc2n1 -12.6%
CC(C)C1CCN(C(=O)C2CCC(=O)N(C3CCCCCC3)C2)CC1 (stereo unspecified) 0.565%
Cc1ccc(NC(=O)c2ccco2)cc1 -4.07%
CC(=O)Nc1c(-c2ccc(C)cc2)nc2ccc(Cl)cn12 -2.35%
Cc1nc(Cl)c(C#N)c2c1CCCC2 -17.7%
CN(C)C(CNC(=O)c1cccc(S(=O)(=O)N2CCc3ccccc3C2)c1)c1ccccc1 (stereo unspecified) -5.08%
OC[C@@H]1CN(Cc2ccc(Cl)cc2)C[C@H](n2cnc3c(NCc4ccncc4)ncnc32)O1 -6.44%
COc1cccc(OC)c1C(=O)NC(=S)Nc1ccc(N2CCOCC2)c(Cl)c1 -8.56%
CC1(c2cccc(N)c2)OCCO1 -12.9%
CCN(CC)S(=O)(=O)c1ccc(NC(=O)c2cnc(C)cn2)cc1 1.21%
Cc1ccc(F)c(NC(=O)CCc2ccccc2)c1 -9.88%
Cc1cc(O)ccc1-c1cc(C(=O)NCc2cc(C(F)(F)F)cc(C(F)(F)F)c2)[nH]n1 3.49%
CCCCN1C(=O)C(CC(=O)NCc2cccs2)CC(C(=O)N2CCCCCC2)=C1C (stereo unspecified) -3.48%
CC(=O)c1cccc(-c2cnc3c(NC=O)cc(-c4ccccc4Oc4ccccc4)cn23)c1 -5.21%
COc1ccc(CNC(=O)COC(=O)c2c(C)nn(-c3ccccc3)c2C)cc1OC -2.1%
O=C(CSc1ncn[nH]1)Nc1ccc(Br)cc1Br -1.62%
c1ccc(-c2cc3c(NCC4COc5ccccc5O4)ncnc3s2)cc1 (stereo unspecified) -4.18%
CCCS(=O)(=O)NC(=O)C1(C)CCCN(C(=O)c2cccs2)C1 (stereo unspecified) -11.7%
O=C(Nc1ccc(S(=O)(=O)N2CCOCC2)cc1)C1CCN(S(=O)(=O)c2ccc(Cl)cc2)CC1 3.5%
CC(C)C[C@H]1CNC(=O)C(=O)N1C[C@@H]1CCCN1C[C@H](Cc1ccccc1)N1C[C@H](CC(C)C)N(CC2CCCCCC2)C(=O)C1=O 2.6%
CSc1ncc(C(=O)NCCCc2ccccc2)c(C)n1 -4.81%
O=C(NCc1ccc(F)cc1)c1cc(C2CCCCN2C(=O)c2cccs2)on1 (stereo unspecified) -1.47%
Cc1cc2oc(=O)cc(CN(C)Cc3ccccc3)c2cc1Cl -6.49%
O=C1/C(=C/c2ccc(F)cc2)SC(=S)N1CCCC(=O)N1CCCCC1CCO (stereo unspecified) -15.9%
O=C1OCCC1=COCCCCOC=C1CCOC1=O 1.79%
Cc1ccc(/C=C2\CCn3c2nc2cc(C(=O)O)ccc2c3=O)c(C)c1 -12.7%
COC(=O)[C@]12CCCCC=C1N(Cc1cccc3ccccc13)C(=O)[C@H](CC(=O)N1CCOCC1)C2 -13.4%
O=C(Nc1cccc2ccccc12)NC1CC1 -14.1%
FC(F)(F)c1cccc(-c2nc3ccccc3n2C(c2ccccc2)c2nc3ccccc3[nH]2)c1 (stereo unspecified) -0.5%
COC(=O)C[C@H]1C=C[C@@H](NS(=O)(=O)c2ccc(C)cc2)[C@@H](CO)O1 2.12%
Cc1ccc(S(=O)(=O)N(CCc2ccccc2)c2ccc3c(c2)C2CC3CCN2C(=O)OCc2ccccc2)cc1 (stereo unspecified) -9.82%
CN(Cc1ccc(F)cc1)C(=O)COc1ccc2ccccc2c1 -5.68%
CC(C)CCNC(=O)c1[nH]c(C(F)(F)F)nc1-c1ccccc1 -2.14%
CCCn1cc(S(=O)(=O)c2ccc(C)cc2)c(=O)c2cc(OCC)ccc21 -12.4%
CCN(CC)C(=O)c1sc2nc(-c3ccccc3)ccc2c1N -8.25%
Cc1ccccc1CN1C(=O)CSCC1(C)C(=O)Nc1c(C)cccc1C (stereo unspecified) -3.6%
O=C(O)C1CCCN1c1nc(Cl)ccc1[N+](=O)[O-] (stereo unspecified) -5.29%
O=C(NC(c1ccc(-c2ccccc2)cc1)c1cnccn1)C1CCN(CCOc2ccc(Cl)cc2Cl)CC1 (stereo unspecified) -2.44%
CCOC(=O)[C@]12CCC=C1N(Cc1ccco1)C(=O)[C@H](CC(=O)N1CCSCC1)C2 -15.1%

Potency, active:
CCOC(=O)N1CCN(C(c2cccnc2)c2ccc3cccnc3c2O)CC1 (stereo unspecified) 5.97 µM
COc1ccc(NC(=O)Nc2ccc3c(c2)C(=O)N([C@H](C)CO)C[C@H](C)[C@@H](CN(C)C(=O)Nc2ccc4c(c2)OCO4)O3)cc1 23.8 µM
CNC(=O)Nc1cc(C(C)(C)C)no1 10.6 µM
COc1ccc(C(=O)c2c(C)c(CCC#N)n3ccccc23)c(OC)c1 29.9 µM
O=C(CC(n1cncn1)C(Cl)(Cl)Cl)c1ccc([N+](=O)[O-])cc1 (stereo unspecified) 23.8 µM
Cn1c(=O)[nH]c(=O)c2c1[nH]c(=S)n2Cc1ccccc1 23.8 µM
COCCCNC(=O)Cn1c(=O)n(Cc2ccccc2Cl)c(=O)c2cc(OC)c(OC)cc21 29.9 µM
Cc1cccc(-n2c(N)c(C(=O)N3CCN(C)CC3)sc2=S)c1 1.89 µM
Cc1cnc(NC(=O)CSc2nnc(-c3ccc(Cl)cc3Cl)n2N)s1 23.8 µM
Brc1ccc(-c2nn[nH]n2)cc1 23.8 µM
Cn1c(=O)c([N+](=O)[O-])c(Oc2ccccc2)c2ccccc21 23.8 µM
COc1cccc(NC(=O)Cn2cnc3sc(C)c(S(=O)(=O)N4CCN(C)CC4)c3c2=O)c1 8.44 µM
NS(=O)(=O)c1ccc(NC(=S)NNC(=O)c2cccs2)cc1 29.9 µM
O=C(O)c1ccc2c(=O)n3c(nc2c1)/C(=C/c1ccc(OC(F)F)cc1OC(F)F)CC3 10.6 µM
C=CCOc1ccc(/C=C2/C(=O)ON=C2C)cc1OCC 1.89 µM
CC(C)c1ccc2c(c1)c(SC(C)(C)C)c(CC(C)(C)C(=O)O)n2Cc1ccc(Cl)cc1 16.8 µM
COc1cc(/C=N/Nc2ccc(C)cc2)cc(Br)c1O 29.9 µM
